Results filed as inconclusive are left out. Calls of active or inactive are those of the source. Calls come from the whole dose curve; as a rule, active = well fitted inhibition curve with a large enough effect; inconclusive = small, poorly fitted or top-dose-only effect; inactive = flat fitted curve, though single readings scatter.

We go through five molecules from PubChem BioAssay (NCATS).

Holding throughout (assay): qHTS profiling for inhibitors of Plasmodium falciparum proliferation (AID 504749); note: nearly all actives have a fitted effect of over 60% in size
Conditions in all cases: P. falciparum in erythrocytes, SYBR Green DNA, 72 h; series mostly up to 28.7 µM
(In general: Quantitative high-throughput screening tests each substance at several concentrations.)

For one experiment, the system named is AS120. The method in brief: (§1)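 Parasite proliferation within erythrocytes, 72 h exposure. Endpoint: SYBR Green I fluorescence after overnight lysis at room temperature. Controls: 0.29 uM artemisinin, DMSO.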
The subject of a further experiment is ATS95. The method in brief:
as §1

The next experiment relates to C2A. The method in brief:
as §1

In the next experiment the test system is CP185. The method in brief:
as §1

The test system of another experiment is CP191. Summed up:
as §1

For another experiment, the system named is CP201. Summed up: as §1
The test system of the next experiment is CP237. Summed up:
as §1

Another experiment has as its system CP238. The method in brief: as §1
For another experiment, the system named is CP247. The method in brief: as §1
A further experiment concerns CP252. The method in brief:
as §1

For the next experiment, the system named is CP256. Summed up: as §1
For another experiment, the system named is CP265. The method in brief: as §1
Another experiment concerns CP329. The method in brief: as §1
In the next experiment the test system is DIV30. Summed up: as §1
The next experiment has as its system HB3. The method in brief: as §1
In the next experiment the test system is P94_40. The method in brief: as §1
The next experiment concerns PAD. The method in brief:
as §1

In another experiment the test system is PC49. The method in brief:
as §1

A further experiment concerns SC27B. The method in brief:
as §1

For a further experiment, the system named is TAB113. Summed up:
as §1
Potency is the fitted concentration of half-maximal effect.

Turning to `OC[C@H](S)CS`, the Potency entry in the experiment on AS120, in the experiment with C2A, with CP185, in the experiment with CP191, with CP201 and with CP238 was “inactive” each time. Besides, the Potency entry in the experiment on CP247, with CP252, in the experiment on CP256, in the experiment with CP265, with CP329 and with DIV30 was “inactive” in each case. The Potency result in the experiment on P94_40, with PAD, in the experiment on PC49, in the experiment with SC27B and in the experiment with TAB113 was “inactive” in each case. For the same molecule, the Potency in the experiment with ATS95 is 12.6 µM (active); in the experiment with CP237, 2.24 µM (active); in the experiment on HB3, 2 µM (active).
On to `CCc1ccc2c(c1)N(C[C@H](C)CN(C)C)c1ccccc1S2`, for which the Potency result in the experiment on CP185, in the experiment with CP201, in the experiment on CP238, with CP247, in the experiment with CP252 and in the experiment on CP265 was “inactive” each time. Also, the Potency result with CP329, in the experiment on HB3, with PAD and with SC27B was “inactive” throughout.
With `CC(=O)N1CCN(c2ccc(OC[C@@H]3CO[C@@](Cn4ccnc4)(c4ccc(Cl)cc4Cl)O3)cc2)CC1`, the Potency result in the experiment with AS120, in the experiment with ATS95, with C2A, with CP185, with CP191 and with CP201 was “inactive” in each case. The Potency entry with CP237, in the experiment on CP238, in the experiment on CP247, in the experiment on CP252, in the experiment on CP256 and in the experiment with CP265 was “inactive” throughout. For the same molecule, the Potency entry in the experiment with CP329, in the experiment on DIV30, with HB3, in the experiment on P94_40, in the experiment on PAD and in the experiment on PC49 was “inactive” each time. In addition, the Potency result in the experiment on SC27B and in the experiment with TAB113 was “inactive” each time.
For `COc1cc2nc(N(C)CCCNC(=O)[C@@H]3CCCO3)nc(N)c2cc1OC`, the Potency result with AS120, in the experiment on ATS95, in the experiment on C2A, in the experiment with CP185, in the experiment on CP191 and in the experiment with CP201 was “inactive” throughout. Also, the Potency result in the experiment with CP237, with CP238, in the experiment with CP247, in the experiment on CP252, with CP256 and in the experiment with CP265 was “inactive” each time. The Potency result with CP329, in the experiment on DIV30, in the experiment on HB3, in the experiment on P94_40, with PAD and in the experiment with PC49 was “inactive” each time. In addition, the Potency entry in the experiment with SC27B and in the experiment on TAB113 was “inactive” each time.
Regarding `C(=C/c1ccccc1)/CN1CCN(C(c2ccccc2)c2ccccc2)CC1`, the Potency result with AS120, in the experiment on ATS95, in the experiment with C2A, in the experiment with CP185, with CP191 and with CP201 was “inactive” throughout. Moreover, the Potency entry with CP238, in the experiment with CP247, in the experiment on CP252, in the experiment on CP256, in the experiment on CP265 and with CP329 was “inactive” throughout. Further, the Potency entry in the experiment on DIV30, in the experiment with HB3, in the experiment on P94_40, with PAD, with PC49 and in the experiment on SC27B was “inactive” each time. Also, in the experiment with TAB113, the Potency entry was “inactive”. For the same molecule, the Potency with CP237 was 3.55 µM (active).
